# Assay results as given in PubChem BioAssay.
# Calls of active or inactive are those of the source.
# Tests used:
# Albumin (Bos taurus) = Albumin (Bos taurus) (UniProt P02769); assay: compounds binding labelled BSA control protein – biochemical, small-molecule microarray, Alexa647 label, 635/667 nm fluorescence, artefact control for SMM control protein annotation, profiling panel (AID 1118); conditions: BSA-A647 binding, fluorescence 635 nm, higher = more signal;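 note: score merges 667 nm emission intensity and signal-to-noise per printed compound spot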
# [1] = probe aXIP binding to arrayed compounds – biochemical, NeuroSMM set, 635/667 nm fluorescence, primary screen (AID 1119); conditions: small-molecule microarray, higher = more signal, called active from +8 up or from −8 down;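 note: probe is the protein aXip251-270 applied at 1 µg/mL to compound-printed slides; binding of probe to printed compounds measured as 667 nm fluorescence plus signal to noise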
# [2] = probe aNOTCH3 binding on compound microarray – biochemical, small-molecule microarray, 635/667 nm fluorescence, primary screen (AID 1120); conditions: higher = more signal;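 note: probe is a biotin-tagged antibody raised against NOTCH3 rather than NOTCH3 protein; score merges spot fluorescence near 667 nm with spot signal to noise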
# [3] = probe aNOTCH2 binding on compound microarray – biochemical, small-molecule microarray, 635/667 nm fluorescence, primary screen (AID 1121); conditions: higher = more signal;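 note: score merges feature fluorescence read at 667 nm with its signal to noise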
# [4] = target: Carbonic anhydrase 2 (Homo sapiens) (UniProt P00918); assay: compounds binding carbonic anhydrase 2 – biochemical, small-molecule microarray, Alexa647-labelled CAII, profiling panel (AID 1122); conditions: CAII-A647 binding fluorescence, higher = more signal
# [5] = COS7 lysate on small-molecule microarray, probe aHis, 635 nm (AID 1123); conditions: COS7 cell lysate, fluorescence, higher = more signal;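 note: z-score combines 667nm fluorescence intensity with signal-to-noise per printed compound spot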
# [6] = probe aLAP1 signal on lysate-treated microarray – cell lysate, small-molecule microarray, COS7 lysate, primary screen (AID 1124); conditions: probe aLAP1, fluorescence, higher = more signal;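 note: lysate comes from COS7 cells expressing LAP1 and is applied at 0.3 µg/mL; score merges spot fluorescence near 667 nm with signal-to-noise over triplicate slides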
# Sam68 (KHDRBS1) = assay: compounds binding KHDRBS1 protein – biochemical, small-molecule microarray, 635 nm fluorescence, primary screen (AID 1125); conditions: higher = more signal;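 note: score merges 667 nm channel intensity with signal to noise over triplicate slides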
# [7] = tested on: Chordin-like protein 2 (CHRDL2); assay: compounds binding chordin-like 2 – biochemical, small-molecule microarray, 635 nm fluorescence, primary screen (AID 1126); conditions: fluorescence 635 nm, higher = more signal;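 note: printed compound slides probed with Chrdl2 protein at 4 µg/mL for 1 h at 4 C; score merges 667 nm emission intensity with signal to noise over three replicate slides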
# [8] = target: Concanavalin-A (Canavalia ensiformis) (UniProt P02866); assay: compounds binding concanavalin A lectin – biochemical, small-molecule microarray, Alexa647 label, 635 nm, artefact control for SMM control protein annotation, primary screen (AID 1127); conditions: ConA-A647 binding fluorescence, higher = more signal;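 note: z combines 667 nm emission intensity with signal-to-noise across three replicate slides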
# Sequence of Concanavalin-A (Canavalia ensiformis) (P02866 whole entry, looked up): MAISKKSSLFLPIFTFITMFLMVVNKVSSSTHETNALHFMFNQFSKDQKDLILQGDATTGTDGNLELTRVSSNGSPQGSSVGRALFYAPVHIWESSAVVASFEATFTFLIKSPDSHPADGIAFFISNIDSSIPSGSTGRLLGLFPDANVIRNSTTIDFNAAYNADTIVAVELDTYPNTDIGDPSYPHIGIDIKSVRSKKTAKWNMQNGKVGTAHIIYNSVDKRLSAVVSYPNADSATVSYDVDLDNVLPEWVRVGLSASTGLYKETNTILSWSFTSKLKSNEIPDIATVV
# Sequence of Albumin (Bos taurus) (P02769 whole entry, looked up): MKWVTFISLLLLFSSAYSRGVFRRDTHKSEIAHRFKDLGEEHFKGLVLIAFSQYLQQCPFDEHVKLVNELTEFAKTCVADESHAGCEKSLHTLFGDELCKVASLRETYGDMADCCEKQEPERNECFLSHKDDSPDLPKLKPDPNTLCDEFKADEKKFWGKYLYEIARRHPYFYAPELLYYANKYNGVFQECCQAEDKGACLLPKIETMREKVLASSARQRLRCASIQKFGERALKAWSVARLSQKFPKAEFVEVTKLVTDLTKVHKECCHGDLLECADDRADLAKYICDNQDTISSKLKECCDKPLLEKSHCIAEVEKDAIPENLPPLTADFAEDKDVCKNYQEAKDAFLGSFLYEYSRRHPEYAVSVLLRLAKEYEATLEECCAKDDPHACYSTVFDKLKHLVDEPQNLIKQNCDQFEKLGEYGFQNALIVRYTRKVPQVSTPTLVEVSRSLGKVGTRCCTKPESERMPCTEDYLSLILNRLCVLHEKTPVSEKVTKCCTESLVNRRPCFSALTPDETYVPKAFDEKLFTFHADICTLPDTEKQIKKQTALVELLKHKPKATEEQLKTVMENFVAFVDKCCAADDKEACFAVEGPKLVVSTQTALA
Structure (SMILES),composite z-score (Albumin (Bos taurus)),composite Z-score [1],composite z-score [2],composite z-score [3],composite z-score [4],composite z-score [5],composite z-score [6],composite z-score (Sam68 (KHDRBS1)),composite z-score [7],composite z-score [8]
C=CCNC(=O)[C@H]1[C@@H]2C(=O)O[C@@H](c3ccccc3)[C@@H](c3ccccc3)N2[C@@H](c2ccccc2OCCO)[C@]12C(=O)N(C(=O)OCCOC)c1ccc(C#CCNC(N)=O)cc12,0.676,-0.0888 (inactive),0.0379,-0.101,0.555,1.94,1.3,1.29,-0.246,1.14
Cc1ccccc1C(O)C1C=CC2C(=O)N(c3ccccc3)C(=O)C2N1Nc1ccc(C#N)cc1 (stereo not given),1.04,1.4 (inactive),0.841,0.417,0.652,2.87,1.37,1.31,0.632,1.18
O=C(NCc1ccccc1)[C@@]1(CCS(=O)(=O)c2ccccc2)COC(c2ccc(OCCCO)cc2)=N1,0.514,0.294 (inactive),0.291,0.0539,0.808,3.01,0.72,1.3,-0.696,1.17
C#CCCCON=C1C[C@@H](O)[C@@H](O)[C@@H]2[C@@H]3C(=O)N(Cc4ccc5c(c4)OCO5)C(=O)[C@@H]3CC[C@@H]12,0.352,-0.0164 (inactive),0.0225,-0.148,0.227,0.537,-0.0088,0.005,0.187,0.858
C=CC[C@]1(C(=O)OC)N=C(c2ccc(OCCCO)cc2)O[C@H]1c1ccccc1CN=[N+]=[N-],-0.573,3.17 (inactive),-0.0598,0.122,0.206,2.41,-0.0978,-1.11,-0.45,-1.06
CCN1C(C)=C(C(=O)OC)[C@@H](c2ccccc2)N2C(=O)[C@@]3(C(=O)OC)O[C@@]12[C@@H]1C(=O)N(c2ccccc2)C(=O)[C@@H]13,0.846,-0.0754 (inactive),-0.055,-0.153,0.66,0.463,0.581,1.14,0.522,0.744
C#C[C@H](O[Si](C#Cc1ccccc1)(C(C)C)C(C)C)c1ccccc1,0.0778,0.422 (inactive),-0.293,-0.0743,0.564,0.0271,0.252,0.0094,-0.429,-0.683
CO[C@H]1COC(=O)CC=C[C@H](C)COC(=O)[C@@H](OCc2ccccc2)C=C[C@@H]1C,-0.877,2.71 (inactive),-0.308,-0.14,-0.394,-0.234,0.0842,0.379,1.51,-0.602
COc1cc(Cc2cc3c(c(CCc4ccccc4)n2)[Si](C(C)C)(C(C)C)OC3)cc(OC)c1OC,-0.237,-0.334 (inactive),-0.0697,-0.165,0.0001,-0.177,-0.0868,-0.0118,0.182,0.255
COc1cc(CO)cc(I)c1O[C@H]1C=C(C(=O)NCCO)C[C@@H](NCCc2c[nH]c3ccccc23)[C@@H]1O,0.544,0.256 (inactive),0.124,-0.121,0.412,0.414,0.128,1.12,0.685,0.649
CCOC(=O)C1=CC[C@@H](c2ccccc2)N(S(=O)(=O)c2ccc(C)cc2)[C@H]1C,0.972,0.102 (inactive),0.29,0.0832,0.671,2.49,0.689,1.29,0.416,1.05
C=C(/C(=C/C[C@@H](OC(=O)c1ccncc1)c1ccc(CO)o1)c1cnc2ccccc2c1)C(C)C,0.485,0.0431 (inactive),0.0225,-0.132,0.557,0.606,0.367,1.3,1.21,1.17
CCCC=C(CCC)[C@@H](NS(=O)(=O)c1cccc(C(F)(F)F)c1)c1ccc(C(=O)OC)cc1,-0.0532,0.136 (inactive),1.7,1.06,0.169,0.455,0.134,0.601,-1.35,0.804
CN(C)c1ccc(C(O)C2C=CC3C(=O)NC(=O)C3N2Nc2ccc(Cl)cc2Cl)cc1 (stereo not given),0.667,0.66 (inactive),0.0961,0.046,0.735,2.51,0.305,0.708,-0.0762,0.332
CCOC(=O)C[C@H]1[C@H](OC(=O)c2cc3ccccc3oc2=O)[C@@H](NC(=O)C2CCCCC2)c2cc(OCCCO)ccc2N1C(=O)c1ccc2ccccc2n1,0.596,-0.0789 (inactive),-0.0311,-0.115,0.0744,0.801,-0.108,1.06,0.544,0.953
O=C1OCC=C[C@H]2OC34C=CCN(Cc5ccccc5)C(=O)[C@H]3N(CCO)C(=O)[C@@H]4[C@@H]12 (stereo not given in full),0.661,0.383 (inactive),-0.248,-0.177,0.824,0.666,-0.0963,-0.72,-1.82,-0.403

Structure (SMILES),composite z-score (Albumin (Bos taurus)),composite Z-score [1],composite z-score [2],composite z-score [3],composite z-score [4],composite z-score [5],composite z-score [6],composite z-score (Sam68 (KHDRBS1)),composite z-score [7],composite z-score [8]
C=CCOC(=O)[C@@H]1[C@H]2C(=O)O[C@H](c3ccccc3)[C@H](c3ccccc3)N2[C@H](c2ccc(OCCOC(=O)[C@H]3C[C@H]4C(=O)N[C@@H](CCCCNC(C)=O)C(=O)N4[C@H]3c3ccc(O)cc3)cc2)[C@@]12C(=O)Nc1ccc(I)cc12,-0.239,0.396 (inactive),0.0222,-0.0662,0.374,0.877,0.278,1.28,1.15,0.499
COCCOC(=O)N1C(=O)[C@@]2(c3cc(C#CCCO)ccc31)[C@H](c1ccc(O)cc1)N1[C@H](c3ccccc3)[C@H](c3ccccc3)OC(=O)[C@H]1[C@@H]2C(=O)Nc1nc2ccccc2s1,0.0742,-0.0844 (inactive),0.272,-0.0649,0.16,0.372,0.403,1.29,0.633,1.17
C#CCCCON=C1C[C@@H](O)[C@@H](O)[C@@H]2[C@@H]3C(=O)N(Cc4ccc5c(c4)OCO5)C(=O)[C@@H]3CC[C@H]12,0.86,0.756 (inactive),0.116,-0.181,0.495,1.21,0.786,1.15,0.558,0.752
Cc1ccc(S[C@]2(C(=O)O)CC(=O)N(Cc3cc(C(F)(F)F)cc(C(F)(F)F)c3)[C@@H]2c2ccc(CO)cc2I)cc1,0.372,1.54 (inactive),-0.243,-0.154,0.0858,0.0199,-0.439,0.456,-1.02,0.226
CCOC(=O)C1=CC[C@@H](c2ccc(-c3ccc(OCc4ccccc4)cc3)c(OC)c2)N(S(=O)(=O)c2ccc(C)cc2)[C@H]1c1ccccc1,0.713,1.53 (inactive),0.349,-0.146,0.469,1.64,0.87,1.24,0.0693,1.13
C=CC[C@]1(C(=O)O)N=C(c2ccc(OCCCO)cc2)O[C@H]1c1ccccc1,0.769,0.523 (inactive),-0.0591,0.0415,0.758,2.37,0.563,0.351,-0.916,0.486
CN(C)CCCC[C@@H]1NC(=O)[C@@H]2C[C@H](C(=O)NCCCCCNC(=O)CS)[C@H](c3ccc(O)cc3)N2C1=O,0.885,0.0077 (inactive),0.0261,-0.0976,0.58,1.18,0.24,0.697,1.07,1.15
CCCC=C(CCC)[C@@H](NS(=O)(=O)c1ccc(-c2ccccc2)cc1)c1ccc(C(=O)OC)cc1,-0.0722,-0.682 (inactive),-0.0846,-0.0651,-0.291,0.257,0.515,-0.829,-0.705,0.115
C/C(=N\O)C(=O)NCCCCCNC(=O)OCc1ccccc1,0.487,0.179 (inactive),0.0066,-0.0942,0.355,0.332,0.199,0.639,0.367,0.818
COc1ccc(CCNC(=O)[C@@]2(c3ccc([N+](=O)[O-])cc3)CC(=O)N(C(C)C)[C@@H]2c2ccc(CO)cc2)cc1,0.0638,0.265 (inactive),-0.331,-0.154,0.748,0.462,0.451,-0.549,-2.5,-0.895
O=C(NCc1ccccc1)c1ccc(Br)cc1[N+](=O)[O-],0.311,0.047 (inactive),0.116,-0.0488,0.727,0.35,-0.209,0.604,0.446,0.899
C[C@@H]1CC[C@H]2C(=O)N3[C@@H](CC[C@@H](C)[C@@H]3c3cccc(N4CCOCC4)c3)C(=O)N2[C@H]1c1cccc(N2CCOCC2)c1,0.0915,-0.354 (inactive),-0.344,-0.217,0.477,0.8,0.581,0.594,0.902,1.04
COC(=O)C1=CC(c2ccc(CO)cc2)=CC(c2cccs2)N(Cc2cccc(OC(F)(F)F)c2)C=C1C(=O)OC (stereo not given),1.09,0.639 (inactive),0.0979,-0.101,0.671,2.76,0.641,1.34,-0.602,1.18
O=C(N1CCCCC1)[C@@]1(CCS(=O)(=O)c2ccccc2)N=C(c2ccc(OCCCO)cc2)O[C@H]1c1ccccc1,-0.0092,-0.595 (inactive),0.0876,-0.0872,0.663,3.28,0.343,1.29,-0.58,0.639
COCCOC(=O)N1C(=O)[C@@]2(c3cc(C#CCNC(N)=O)ccc31)[C@H](c1ccc(OCCO)cc1)N1[C@H](c3ccccc3)[C@H](c3ccccc3)OC(=O)[C@H]1[C@@H]2C(=O)Nc1nc2ccccc2s1,-0.76,-0.0202 (inactive),-0.124,-0.126,0.277,0.447,0.338,0.289,0.903,0.915
COCCOC(=O)N1C(=O)[C@@]2(c3cc(C#CCNC(N)=O)ccc31)[C@H](C(=O)N1CCCCCCC1)[C@H]1C(=O)O[C@H](c3ccccc3)[C@H](c3ccccc3)N1[C@@H]2c1ccccc1OCCO,0.328,1.01 (inactive),0.555,0.0231,0.171,0.963,0.417,1.14,0.573,1.08
